Rows were chosen to be rich in hits. Some 7.9% of all compounds tested hit in one or more screens of this group.
MARV entry inh – blocks Marburg virus binding to or entry into cells | Marburg virus pseudotyped entry inhibition, cell reporter | 300,000 compounds, 1.8% hits | Potency, µM (top dose mostly 37.8 µM), hits mostly inhibitors; calls by dose curve; tested in HEK293 cells
HCV inhibitor – blocks hepatitis C virus | Huh7.5.1 HCVcc-Cre infection, luciferase reporter, 44 h | Potency, µM (doses to about 41.8 µM), actives largely listed as inhibitors | 340,000 compounds, 3.4% hits; active = well fitted inhibition curve with a large enough effect; inconclusive = small, poorly fitted or top-dose-only effect, or another doubt; inactive = no such curve, though single readings can be large or run the other way
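Whole-lifecycle infectious HCVcc-Cre system; cells 1,000/well, compound then virus (~0.5 moi) added 4 h after plating, 44 h culture. Luciferase read 15 sec following 15 min substrate incubation, room temp.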
FMDV antiviral – antivirals against foot and mouth disease virus; FMDV antiviral cell-based qHTS; Potency, µM (doses to about 57.9 µM), usual class: inhibitors; 410,000 compounds, 1.2% hits; calls by dose curve; tested in HEK293T cells; note: read-out not given here; nearly all actives have a fitted effect of over 45% in size
HCMV inh – human cytomegalovirus inhibition; HFF cells, HCMV-luciferase reporter, 72 h; active compounds read low; activity change, negative = inhibition, % at 57.5 µM; 410,000 compounds, 4.5% hits; AID 1259415; in the data active = activity change below about -60%; inconclusive = no clear call, values can overlap the other calls; inactive = above about -39%
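Cell-based, HFFs, 1000 cells/well, 16 h 37C; cpds in DMSO + HCMV-luc, MOI 1 PFU/cell; 72 h 37C; OneGlo luminescence after 5 min RT; norm. to buffer vs Salinomycin 10uM.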
Lassa entry inh – blocks Lassa virus binding to or entry into cells; Lassa virus pseudotype entry inhibition, cell reporter; Potency, µM (titrated, usually from 37.9 µM), hits mostly inhibitors; 300,000 compounds, 1.2% hits; calls by dose curve; tested in HEK293 cells; note: nearly all actives have a fitted effect of over 50% in size
Numbers stand for hits; n = inactive; u = inconclusive; x = not tested or not shown; ! = not active in a repeat; [ ] = another dose, or the depositor's remark.

SMILES	MARV entry inh	HCV inhibitor	FMDV antiviral	HCMV inh	Lassa entry inh
Cc1cc(NC(=O)NC(=O)c2cccc(OC(F)(F)C(F)F)c2)n[nH]1	n	n	n	n	n
O=C(Nc1c(C(=O)Nc2ccc(F)cc2)oc2ccccc12)c1cc2ccccc2o1	n	x	n	n	n
O=C1C[C@@H]2c3c(cccc3CN1Cc1ccc(Cl)cc1)C[C@@H](O)[C@H]2O	x	n	n	n	x
Cc1ccc(-c2nnc(-c3ccc(NC(=O)Cc4cccs4)cc3)o2)cc1	u	u	n	-85	u
CCCCNC(=O)NS(=O)(=O)c1ccc(NC(=O)C(NC(N)=O)C(C)CC)cc1 (stereo unspecified)	n	n	n	n	n
COC(=O)c1c(C)[nH]c(C(=O)C(C)OC(=O)c2c(C)noc2C)c1C (stereo unspecified)	x	u	n	n	x
CSc1ccc(NC(=O)Nc2cccn(Cc3ccccc3)c2=O)cc1	u	3.55µM	u	-83.9	u
COc1cc(=O)n2c(c1C(=O)N(C)Cc1nonc1C)CCN(C(=O)c1cccc(C)c1C)CC2	x	x	n	x	x
Fc1ccccc1/C=C/c1ccc2ccccc2n1	u	n	10µM	n	2.51µM
COc1cccc(C2=NC(C)(CC(=O)NCc3cccc(O)c3)ON2C)c1 (stereo unspecified)	x	x	x	n	x
COC(=O)C1=C(C(=O)OC)[C@@H]2N(C)c3ccccc3[C@@]23C[C@@H](CO)N(C(=O)c2ccc(Br)cc2)C3=N1	n	x	x	x	x
Cc1ccc2nc(Cl)c(-c3ccccc3)cc2c1	n	n	n	n	u
CC1CCN(C(=O)c2ccc(CNS(=O)(=O)c3ccc(C(C)(C)C)cc3)cc2)CC1	x	22.4µM	n	n	x
CCc1ccc(OCC(=O)N(Cc2ccc(C)cc2)Cc2ccco2)cc1	n	x	n	n	n
C[C@H]1[C@@H](NS(=O)(=O)c2ccc(Br)cc2)CC[C@@]23CCCN2C(=O)CCC[C@@H]13	x	x	x	n	x
Cc1csc(SCC(=O)N2CCN(S(=O)(=O)c3ccccc3)CC2)n1	n	n	n	n	n
Cc1c(-c2ccccn2)c(=O)[nH]n1-c1ccc(F)cc1	8.9µM	n	n	n	n
Cc1ccc(C)c(C(=O)NCCN(C)C)c1	n	n	n	n	n
CCCC(=O)Oc1ccc2c(C)cc(=O)oc2c1	u	n	n	n	n
COc1ccc(Br)cc1S(=O)(=O)NNC(=O)c1c(C)nc2ccccn12	n	n	n	n	n
O=C(CN1C(=O)c2ccccc2S1(=O)=O)c1ccc(Cl)cc1Cl	0.282µM	n	2µM	-91.5	0.562µM
CCCn1c(CCC(=O)Nc2ccccc2Cc2ccccc2)nc2cc(S(=O)(=O)N3CCOCC3)ccc21	12.6µM	u	n	n	u
COCCN(C(=O)Cc1cccs1)C(C(=O)NCc1ccc(OC)cc1)c1ccc(OC)cc1 (stereo unspecified)	n	n	x	n	u
COc1ccc(CN2CCOc3c(O)cc(-c4cc(C)c5ccc(F)cc5n4)cc3C2)c(O)c1	x	x	n	x	x
CC(C)C(=O)N1N=C(c2ccc(NS(C)(=O)=O)cc2)CC1c1cccs1 (stereo unspecified)	u	u	n	n	u
SMILES	MARV entry inh	HCV inhibitor	FMDV antiviral	HCMV inh	Lassa entry inh
C/C=C/c1ccc(OCC(=O)Nc2cc(OC)c(OC)c(OC)c2)c(OC)c1	u	u	u	n	10µM
COc1ccc2c(c1)/C(=C/c1cc(OC)c(OC)c(OC)c1)C(=O)N2	u	u	u	n	u
COc1ccc(Cn2cccc(NC(=O)Nc3ccc(F)cc3)c2=O)cc1	x	u	n	u	x
COc1ccc(NC(=O)CCS(=O)(=O)c2ccccc2Cl)cc1S(=O)(=O)Nc1ccc(Cl)cc1	x	13µM	n	n	x
COCc1nn2cc(-c3ccc(C)cc3)nc2s1	u	x	n	n	n
COc1ccc(N2CCN(C(=O)CN3CCSc4ccccc43)CC2)cc1	x	x	u	n	n
CCOc1ccc(NC(=O)CSc2nc(-c3cccs3)cc(C(F)(F)F)c2C#N)cc1	n	x	n	n	n
O=C(Cn1cc(/C=C\[N+](=O)[O-])c2ccccc21)Nc1ccccc1	u	u	12.6µM	u	u
CCCCCCCC=CC1=CC2(C)CC1(C)C(CCCCCCC)CC2=O (stereo unspecified)	n	x	x	x	x
Cc1cccc(CC(=O)NC2CC(=O)N(c3cccc(F)c3)C2)c1 (stereo unspecified)	x	x	n	n	n
CCOC(=O)c1c(NC(=O)CSC2=NN3CCCC(=O)N=C3S2)sc2c1CCCCC2	n	8.9µM	n	n	n
CCOc1ccc(NC(=S)Nc2ccc(OCC)cc2)cc1	u	n	n	-100	u
Cc1ccc(NC(=O)CSc2nnc(-c3ccco3)c(-c3ccco3)n2)cc1	n	u	n	n	2.8µM
COc1ccc(Nc2cc(C(=O)NCCCN(C)C3CCCCC3)c3ccccc3n2)c(OC)c1	u	x	n	n	u
O=C(c1cccs1)N1CCN(c2nc3ccccc3s2)CC1	x	n	u	n	x
COc1cc(-c2noc(C)c2/C=C/c2ccc(OC(C)=O)cc2)cc(OC)c1OC	x	u	n	-64.7	x
Cc1ccc(C(=O)NNC(=O)c2ccoc2C)s1	n	n	n	-98.4	u
CSc1nccc(Oc2cccc(C#N)c2)n1	n	n	n	-61	n
COc1ccccc1C1CN(Cc2c(C)nn(C)c2Cl)Cc2ccccc2O1 (stereo unspecified)	x	x	n	x	x
COc1ccc(C(=O)N2CCC3(CC2)c2ccccc2[C@@H](NC(=O)c2ccccn2)[C@@H]3OC)c(O)c1	x	x	n	x	x
CCN1CCN(Cc2ccc(NC(=O)c3cc(NC(=O)c4nccnc4N)cc(OC)c3)cc2C(F)(F)F)CC1	x	n[8.37 µM]	n	n	x
CCOC(=O)c1ccc(NC[C@@H](O)COc2ccccc2)cc1	n	x	x	x	x
c1cncc(OC2CCN(Cc3ccc4c(c3)CN(Cc3nc5ccccc5s3)CCO4)CC2)c1	x	x	n	x	x
COc1ccc(/C=C2/C(=O)ON=C2c2ccccc2)cc1OC	n	n	22µM	n	n
O=C(CCN1C(=O)c2ccccc2S1(=O)=O)Nc1ccc2c(c1)OCCO2	n	n	x	n	n
SMILES	MARV entry inh	HCV inhibitor	FMDV antiviral	HCMV inh	Lassa entry inh
Cc1cc(Nc2ccc(C(C)C)cc2)nc(-n2nc(C)cc2C)n1	x	x	n	-91.5	u
N#Cc1c(C(F)(F)F)cc(-c2cccs2)nc1SCC(=O)Nc1ccc(Cl)cc1	n	x	u	-92	n
COC(=O)c1cccc(C(=O)NCc2nc(-c3ccccc3NC(C)=O)oc2C)c1	x	x	n	x	x
O=C(OCCOc1ccccc1)c1cc(S(=O)(=O)N2CCOCC2)c(Cl)cc1Cl	x	x	u	-63	x
O=C(Cn1ncc(N2CCOCC2)c(Cl)c1=O)c1ccc(Cl)cc1	u	n	u	n	u
O=C(O)c1cn(-c2ccc(F)cc2)c2cc(Cl)c(F)cc2c1=O	n	n	n	-61	n
Fc1ccccc1COc1ccc(Br)cc1CNCc1ccncc1	u	n	31.6µM	n	n
CCOC(=O)c1c(NC(=O)/C=C/c2ccc(C)cc2)sc(C(C)=O)c1C	x	x	n	n	u
COc1ccccc1CN1CC(C(=O)N2CCC(OC)CC2)CCC1=O (stereo unspecified)	n	n	n	-63.7	n
O=C(C1CC(=O)N(c2ccc3c(c2)OCCO3)C1)N1CCN(S(=O)(=O)c2ccccc2F)CC1 (stereo unspecified)	n	n	u	u	n
Cc1cc(C2=NNC(=NC3CC3)SC2)c(C)n1Cc1ccco1	u	u	3.2µM	-98	u
CCCCCC(=O)N1C[C@H](O)[C@@H](n2cc(-c3ccc(F)cc3)nn2)C[C@H]1c1ccccc1	x	x	x	x	n
CCc1nn(CCCC(=O)NCc2ccccc2Br)c(=O)c2cc3occc3n12	n	n	n	-68.1!	x
NCc1csc(NC(=O)Nc2cccc(Cl)c2)n1	x	x	n	n	x

Screening data (PubChem BioAssay)
